# Results from PubChem BioAssay AID720582 (The Scripps Research Institute Molecular Screening Center, 2013).
# Several values for one entry are separate records, joined by “and”; a condition that tells them apart may be missing. Equal entries are not always repeated. Out of some 370,000 compounds screened, about 2,300 (0.62%) were called active.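 The calls were made as follows: active = inhibition above a per-campaign cutoff equal to the mean of compounds falling between control-based bounds plus 3 SD (cut at about 20% in these data); inactive = the rest.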 For the sample, actives were picked, then their nearest neighbours and some compounds at random. A structure can be active in one record and inactive in another.
# Molecular target: Disintegrin and metalloproteinase domain-containing protein 10 (Homo sapiens) (UniProt O14672)
# Assay: blockers of ADAM10 peptide cleavage – biochemical, QFRET, HTS, primary screen (AID 720582);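 also: 0% = DMSO wells while the 100% control is not disclosed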
# Settings: recombinant ADAM10, EDANS/DABCYL FRET peptide cleavage, 3 h; at 7 µM; stronger effect = higher value
# Chain of Disintegrin and metalloproteinase domain-containing protein 10 (Homo sapiens) (O14672 214-748 limits assumed): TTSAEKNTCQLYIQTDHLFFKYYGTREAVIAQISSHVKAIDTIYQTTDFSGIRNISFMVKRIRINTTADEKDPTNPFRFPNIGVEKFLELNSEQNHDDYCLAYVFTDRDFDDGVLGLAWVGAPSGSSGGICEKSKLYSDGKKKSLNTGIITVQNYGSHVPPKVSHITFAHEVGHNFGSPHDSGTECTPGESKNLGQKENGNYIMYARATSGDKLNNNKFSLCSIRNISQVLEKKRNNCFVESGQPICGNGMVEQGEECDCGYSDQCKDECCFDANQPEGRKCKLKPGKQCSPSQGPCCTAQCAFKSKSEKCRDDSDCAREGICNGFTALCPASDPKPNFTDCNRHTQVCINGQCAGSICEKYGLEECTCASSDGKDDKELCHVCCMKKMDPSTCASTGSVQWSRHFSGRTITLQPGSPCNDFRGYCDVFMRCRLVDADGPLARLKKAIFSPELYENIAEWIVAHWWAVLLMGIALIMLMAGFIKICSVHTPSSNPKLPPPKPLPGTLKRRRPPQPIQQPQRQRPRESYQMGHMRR
row,Structure (SMILES),inhibition
1,CCc1ccccc1NC(=O)CSc1nnc(-c2cccs2)o1,-1.28% (inactive)
2,Cc1ccccc1CS(=O)(=O)Cc1ccc(C(=O)Nc2ccc(Cl)cc2)o1,-29% (inactive)
3,CC1Cc2ccccc2N1C(=O)CSc1nc2ccccc2o1 (stereo unspecified),3.31% (inactive)
4,N#Cc1cccc(C(=O)NCC2CCN(C(=O)C(=O)c3cc4ccccc4o3)CC2)c1,1.47% (inactive)
5,COc1ccc(OCC(=O)OCC(=O)Nc2ccc(S(=O)(=O)N3CCCCC3)cc2)cc1,-5.59% (inactive)
6,c1ccc(C2CNCc3c2ccc2ccccc32)cc1 (stereo unspecified),-2.76% (inactive)
7,CC(=O)Nc1ccc(NC(=O)CSCc2cnn(-c3ccccc3)c2-n2cccc2)cc1,-1.8% (inactive)
8,O=S(=O)(c1cccc(S(=O)(=O)N2CCC(n3nnc4ccccc43)CC2)c1)N1CCCCC1,20.5% (active)
9,COc1ccc(C(=O)NNC(=S)NC(=O)c2ccccc2)cc1,24% (active)
10,Cc1cccc([C@@H]2[C@@H]3C(=O)N(Cc4ccccc4)C(=O)[C@@H]3[C@]3(Cc4ccc(Cl)cc4)C(=O)N(c4cccc(Cl)c4)C(=O)N23)c1,-4.37% (inactive)
11,Oc1c(Cl)cc(Cl)c(Cl)c1Cc1c(O)c(Cl)cc(Cl)c1Cl,36.2% (active)
12,CCOC(=O)c1cccc(NC(=O)CN(C)S(=O)(=O)c2ccc(-c3cocn3)s2)c1,8.22% (inactive)
13,CCn1c(CNc2ccc(OC)cc2)nnc1SCC(=O)c1ccc(OC)cc1,-4.28% (inactive)
14,O=C1[C@H]2[C@@H](c3ccc(C(F)(F)F)cc3)N[C@]3(CCCN(Cc4ccc(Cl)cc4)C3=O)[C@H]2C(=O)N1Cc1ccccc1,17.5% (inactive)
15,CSc1ccc(C=Nn2c(-c3ccc(F)cc3)n[nH]c2=S)cc1,-11.4% (inactive)
16,NC(=O)c1ccccc1N(Cc1ccccc1)S(=O)(=O)c1ccccc1,14.4% (inactive)
17,COc1cccc(N2CCN(CC(=O)N(C)Cc3ccc(F)cc3)CC2)c1,-2.14% (inactive)
18,Fc1ccc2nc(COCc3nc4ccc(F)cc4[nH]3)[nH]c2c1,2.8% (inactive)
19,CCN1C(=O)[C@H]2[C@@H](c3ccc(C)cc3)N3C(=O)N(c4cccc(Br)c4)C(=O)[C@@]3(CC)[C@H]2C1=O,4.57% (inactive)
20,COc1ccc(CCNC(=O)CSc2nc3c([nH]2)c(=O)n(C)c(=O)n3C)cc1,-8.76% (inactive)
21,CC(C)(C)c1ccc(S(=O)(=O)NCC2CCN(C(=O)C(=O)c3cc4ccccc4o3)CC2)cc1,24.4% (active)

row,Structure (SMILES),inhibition
1,CC(C)c1ccc(S(=O)(=O)N2CCN(C(C)C(=O)NC3CCCC3)CC2)cc1 (stereo unspecified),-11.6% (inactive)
2,CCCCOCCCNC(=O)C[C@H]1C[C@@]2(C(=O)OC)C(=C[C@H](COCc3ccccc3)O[C@@H]2C)N(Cc2cccc3ccccc23)C1=O,11.9% (inactive)
3,O=S1(=O)c2ccc(N3CCN(Cc4ccccc4F)CC3)cc2Oc2ccccc2CN1Cc1cn(Cc2ccc(Cl)cc2)nn1,7.21% (inactive)
4,CCOc1ccc(N2C(=O)CC(N(CCc3ccc(OC)c(OC)c3)C(=S)Nc3ccccc3)C2=O)cc1 (stereo unspecified),23.9% (active) and 6.83% (inactive)
5,C=CC[C@@H](CC(=O)N[C@H](CO)Cc1ccccc1)C(=O)N[C@@H](COC(=O)[C@@H](CC=C)Cc1ccc(F)cc1)Cc1c[nH]c2ccccc12,0.04% (inactive)
6,CCCC1CCC2(CCCN2CCOC(=O)NCc2ccccc2)CC1 (stereo unspecified),-8.67% (inactive)
7,C[C@H]1CN(c2ccc(Br)cc2)C(=O)[C@@H]1CC(=O)Nc1ccc(Br)cc1,-2.69% (inactive)
8,O=C(CCS(=O)(=O)c1ccccc1)Nc1ccc(Cl)c(Cl)c1,-2.68% (inactive)
9,Cc1ccc(-c2nnc(SCC(=O)Nc3ccc(Oc4ccccc4)cc3)n2Cc2ccco2)cc1,17.8% (inactive)
10,Cc1ccccc1-n1c(SCC(=O)Nc2cccc3ccccc23)nc(O)cc1=O,27% (active)
11,Cc1ccc(NC(=O)c2cc(C)nn2-c2ccccc2)c(C)c1,1.23% (inactive)
12,Cc1ccc(NC(=O)c2nc[nH]c2C(=O)N[C@@H](CCCCNC(=O)OC(C)(C)C)C(=O)OC(C)(C)C)cc1,22.4% (active)
13,CCCOc1ccc(Oc2c(Cl)cnn(Cc3cccc4ccccc34)c2=O)cc1,-13% (inactive)
14,CC(C)(C)OC(=O)N1CCC(NC(=O)c2[nH]cnc2C(=O)N[C@@H](Cc2ccccc2)C(=O)OCc2ccccc2)CC1,26.5% (active)
15,COc1ccc(C(C(=O)NC2CCCCC2)N(C(=O)CCl)c2ccccc2Cl)cc1 (stereo unspecified),-8.69% (inactive)
16,COc1ccc(-c2cc(-c3nnc(SCC(=O)Nc4cccc5ccccc45)n3N)[nH]n2)cc1,-7.36% (inactive)
17,O=S(=O)(Nc1ccc(Oc2ncccn2)c(Cl)c1)c1ccc(F)cc1,7.14% (inactive)
18,Cc1cccc(C2c3[nH]c4ccccc4c3CCN2C(=O)c2cc(-c3cccn3C)n[nH]2)n1 (stereo unspecified),20.4% (active)
19,Cc1cc(C(=O)NN=C/C=C/c2ccco2)n[nH]1,-13.7% (inactive)
20,CC12C(=O)N(c3ccccc3)C(=O)C1C(c1ccccc1)N1CCCN12 (stereo unspecified),-2% (inactive)
21,COC(=O)C1CN(Cc2cn(Cc3ccc(F)cc3)nn2)CCS(=O)(=O)N1Cc1ccc(Cl)cc1 (stereo unspecified),2.41% (inactive)

row,Structure (SMILES),inhibition
1,O=C(NCC1COc2ccccc2O1)c1ccc(NC(=O)c2cc(F)ccc2F)cc1 (stereo unspecified),-8.24% (inactive)
2,CC(C)(C)OC(=O)NCc1cc(F)ccc1/C=C/S(=O)(=O)NCCc1ccccc1,11.5% (inactive)
3,C#CCN([C@H](C(=O)OC)C(C)CC)S(=O)(=O)c1ccccc1Br (stereo partly specified),5.73% (inactive)
4,COC(=O)C[C@@H]1CC[C@@H]2[C@H](COc3ccc(NC(=O)c4cccc(F)c4)cc3C(=O)N2C)O1,9.14% (inactive)
5,COc1ccc(NC(=O)COC(=O)CNC(=O)C2CCCCC2)cc1,-0.81% (inactive)
6,O=C(CSc1nnc(-c2ccccn2)n1-c1ccc(Cl)cc1)Nc1ccccc1-c1ccccc1,1.01% (inactive)
7,COc1ccc(-n2c(SCC(=O)Nc3ccc(C)c(Cl)c3)nc3ccccc3c2=O)cc1,-4.98% (inactive)
8,Cc1ccc(C)c(NC(=O)c2ccc(OC(=O)c3ccco3)cc2)c1,0.79% (inactive)
9,Cn1c(Nc2ccccc2)cc(=O)n(C)c1=O,7.08% (inactive)
10,COCCCNC(=O)C[C@H]1C[C@@]2(C(=O)OC)C(=C[C@H](C(C)(C)C)O[C@@H]2C)N(Cc2ccc(Cl)cc2Cl)C1=O,8.61% (inactive)
11,COc1cc(NC(=O)c2cc(-c3ccc(F)cc3OC(C)C)n[nH]2)cc(OC)c1OC,9.02% (inactive)
12,CSc1ccc(C#N)cc1NC(=O)c1ccc(Cl)cc1,7.58% (inactive)
13,Cc1ccc(-n2c(SCC(=O)Nc3cccc4ccccc34)nnc2-c2ccco2)cc1,9.63% (inactive)
14,CC(C)(C)c1ccc(CSc2nnc(-c3cccs3)o2)cc1,-4.29% (inactive)
15,O=C(NCc1ccccc1)c1onc(CSc2ccncc2)c1C(=O)NCc1ccccc1,6.67% (inactive)
16,O=C(CSCc1ccc(Br)cc1)Nc1ccc(S(=O)(=O)N2CCCCCC2)cc1,24.1% (active)
17,COc1ccc(C(=O)COC(=O)c2c(C)noc2C)cc1Cl,3.87% (inactive)
18,COc1cccc(NC(=O)C/C(C)=N/NC(=O)C2CCCCC2)c1,15.3% (inactive)
19,COc1cc(Cl)c(S(=O)(=O)N2CCN(Cc3ccc4c(c3)OCO4)CC2)cc1Cl,45.9% (active)
20,COC(=O)N(NC(=O)C(O)(C(C)C)C(C)C)c1ccccc1,-0.6% (inactive)
21,C[C@@H]1ON(C)[C@H]2C[C@H]3c4[nH]c5cccc(-c6ccc7c(c6)OCO7)c5c4CCN3C[C@@H]12,-72.8% (inactive)

row,Structure (SMILES),inhibition
1,COC(=O)C1=C(C)N(C)C(C)=C(C(=O)OC)C1c1cccc(Br)c1,1.25% (inactive)
2,COC[C@@H]1CCCN1c1ccc2c(c1)O[C@H](C)CCN(C1CC1)S2(=O)=O,-3.66% (inactive)
3,Cc1cccc(N2C(=O)N3[C@H](c4ccc(F)cc4)[C@@H]4C(=O)N(C5CCCCC5)C(=O)[C@@H]4[C@]3(Cc3ccccc3)C2=O)c1,5.39% (inactive)
4,S=c1[nH]cc(-c2ccc(Cl)cc2)n1-c1ccccc1,22.5% (active)
5,CCCCN1CCN(C(=O)c2ccc3c(c2)NC(=O)C(C)(C)O3)CC1,2.07% (inactive)
6,CCCC(O)(CCC)C(=O)NN(C(=O)CCl)c1cccc(C)c1,-8.56% (inactive)
7,CCC(C(=O)Nc1ccc(C(C)C)cc1)c1ccccc1 (stereo unspecified),5.96% (inactive)
8,COc1ccc(NS(=O)(=O)c2ccc(C)c(C(=O)NNC(=O)c3csc(N4CCOCC4)n3)c2)cc1,26% (active)
9,Cc1ccc(N(NC(=O)C(C)(C)O)C(=O)c2ccccc2)cc1C,87.5% (active)
10,CCCCC(=O)N[C@@H]1CC[C@@]23CCCN2C(=O)CCC[C@H]3[C@H]1C,-8.02% (inactive)
11,Cc1c(C=O)c2ccccc2n1CCOc1ccccc1,10.4% (inactive)
12,C=CCN1C(=O)[C@@H](CC(=O)NCC2CCCCC2)[C@]2(C(=O)OC)CCCCC=C12,5.05% (inactive)
13,CC(=O)N1CCCN(C2=Nc3ccccc3Sc3ccccc32)CC1,1.32% (inactive)
14,CNC(=O)c1[nH]cnc1C(=O)N[C@@H](CC(C)C)C(=O)OC(C)(C)C,1.72% (inactive)
15,O=C1NC(Nc2nc3ccccc3s2)(C(F)(F)F)C(=O)N1C1CCCCC1 (stereo unspecified),21% (active)
16,COc1ccc(CN2C(=O)N3Cc4cc(OC)ccc4C3CS2(=O)=O)cc1 (stereo unspecified),2.06% (inactive)
17,CC(=O)Nc1ccc(N2C(=O)C3C4CC(=O)C(c5ccccc54)C3C2=O)cc1 (stereo unspecified),-0.65% (inactive)
18,c1csc(-c2nnc(SCc3nc4ccccc4[nH]3)o2)c1,-40.8% (inactive)
